Most compounds without a hit are left out; they make up all but 11% or so of the library.
IMPase cell inh: qHTS Assay for Identifying the Cell-Membrane Permeable IMPase Inhibitors | Inositol monophosphatase 1 (Rattus norvegicus), P97697 | CHO-M1 cells, IP1 accumulation, HTRF TR-FRET ratio | inhibition (IP1 accumulation), % at 46.1 µM | 120,000 tested, under 10 active | AID 901, 2007; active means well fitted curve in the direction sought with a large enough effect in the signal ratio, not every such curve was filed as active; inconclusive means small, poorly fitted or top-dose-only effect, or a change in a side signal; inactive means no such curve, though single readings can be large or run the other way; the % refers to the signal ratio;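 further: cells stimulated with carbachol in lithium chloride buffer; higher means more IMPase inhibition seen as more IP1 and lower FRET ratio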
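Seeded CHO-M1 cells were dosed with compound at up to 46 uM, stimulated with carbachol for 30 min, then lysed in IP-One detection reagents. Higher IP1 lowers the TR-FRET signal.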
HPGD inh: qHTS Assay for Inhibitors of HPGD (15-Hydroxyprostaglandin Dehydrogenase); purified HPGD, NADH fluorescence kinetic, PGE2 substrate; AID 894, 2007; Potency, µM, actives largely listed as inhibitors; 15-hydroxyprostaglandin dehydrogenase [NAD(+)] (Homo sapiens), P15428; 4.3% of 150,000 active; active means well fitted inhibition curve with a large enough effect, not every such curve was filed as active; inconclusive means small, poorly fitted or top-dose-only effect, or another doubt; inactive means no such curve, though single readings can be large or run the other way
Target sequence (P15428 whole entry, looked up): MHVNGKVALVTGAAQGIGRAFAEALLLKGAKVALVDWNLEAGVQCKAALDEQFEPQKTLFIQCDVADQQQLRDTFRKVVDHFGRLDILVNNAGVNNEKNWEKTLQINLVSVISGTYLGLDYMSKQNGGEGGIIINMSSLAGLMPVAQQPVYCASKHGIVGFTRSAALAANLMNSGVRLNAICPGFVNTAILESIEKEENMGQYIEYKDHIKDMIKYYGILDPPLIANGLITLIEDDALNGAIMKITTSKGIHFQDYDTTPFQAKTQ
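NADH formation kinetics: reaction with 30 uM PGE2 and 1 mM NAD+ (final), 20 nM enzyme, Tris-HCl pH 8 with Tween 20, after 15 min compound preincubation at room temperature. Fluorescence change, last versus first of five reads.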
PNC assembly inh: High Content Assay for Compounds that inhibit the Assembly of the Perinucleolar Compartment | 3.1% of 140,000 active | AID 2417, 2010 | PC3M PTB-GFP, PNC prevalence imaging, 16 h; stronger effect = lower value | activity change (PNC), negative = inhibition, % at 10 µM;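 active means readout at or below -70, meaning at least 70% loss of cells showing the perinucleolar compartment, a nuclear body marking cancer cells; inconclusive means readout between -30 and a set limit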
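Compounds are pinned in duplicate onto adhered PC3M cells stably expressing GFP-tagged PTB and incubated 16 h at 37 C. Cells are then fixed, nuclei stained with Hoechst, and PNC-positive cells counted.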
IMPase Li inh: qHTS Assay for Identifying the Cell-Membrane Permeable IMPase Inhibitors: Potentiation with Lithium. 0.35% of 210,000 active. CHO-M1 cells, IP1 TR-FRET (IP-One), carbachol + lithium. Potency, µM (doses to about 59.4 µM), actives largely listed as inhibitors;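 further: IP1 builds up when IMPase is blocked and the TR-FRET signal falls; nearly all actives have a fitted effect of over 50% in size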
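Readout is a homogeneous TR-FRET IP1 immunoassay (Ex 320, Em 665 and 620), where raised cytosolic IP1 lowers signal. Cells were CHO-M1 treated 30 min at 37C with test compounds plus a little lithium; AC50 values came from Hill-equation fitting.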
ALDH1A1 inh: qHTS Assay for Inhibitors of Aldehyde Dehydrogenase 1 (ALDH1A1). Aldehyde dehydrogenase 1A1 (Homo sapiens), P00352. Purified ALDH1A1, NADH fluorescence, propionaldehyde substrate. Potency, µM (highest dose often 75.3 µM), usual class: inhibitors. 7.3% of 220,000 active; active means well fitted inhibition curve with a large enough effect, not every such curve was filed as active; inconclusive means small, poorly fitted or top-dose-only effect, or another doubt; inactive means no such curve, though single readings can be large or run the other way
Target sequence (P00352 whole entry, looked up): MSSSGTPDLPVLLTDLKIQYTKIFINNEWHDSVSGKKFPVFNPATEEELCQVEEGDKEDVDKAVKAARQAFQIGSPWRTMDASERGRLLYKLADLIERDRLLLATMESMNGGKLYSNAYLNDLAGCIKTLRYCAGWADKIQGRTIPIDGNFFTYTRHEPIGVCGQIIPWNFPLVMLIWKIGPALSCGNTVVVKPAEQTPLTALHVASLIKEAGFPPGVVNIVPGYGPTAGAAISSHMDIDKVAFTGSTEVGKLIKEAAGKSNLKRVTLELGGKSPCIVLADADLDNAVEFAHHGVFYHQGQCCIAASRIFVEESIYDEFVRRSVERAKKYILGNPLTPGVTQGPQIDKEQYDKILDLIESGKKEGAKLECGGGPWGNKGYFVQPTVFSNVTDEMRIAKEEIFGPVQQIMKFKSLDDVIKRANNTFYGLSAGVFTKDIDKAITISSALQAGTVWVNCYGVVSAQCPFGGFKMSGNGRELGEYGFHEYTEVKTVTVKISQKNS
ALOX12 inhib: qHTS Assay for Inhibitors of 12-hLO (12-human lipoxygenase). Polyunsaturated fatty acid lipoxygenase ALOX12 (Homo sapiens), P18054. purified 12-hLO, xylenol orange hydroperoxide absorbance. Potency, µM (series often up to 57.1 µM), most hits filed as inhibitors. 0.12% of 150,000 active; further: nearly all actives have a fitted effect of over 55% in size
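Hydroperoxide output read as Fe(III)-xylenol orange absorbance, 573-to-405 nm ratio, after 30 min reaction with 40 uM arachidonic acid. Enzyme: 150 nM purified human 12hLO, 15 min compound preincubation; 25 mM Hepes pH 7.0, room temperature.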
Hits are given with their value; 0 = inactive; ? = inconclusive; - = no result given; [ ] = remark or other dose. Unless noted, the call rests on the fitted dose curve; in most records, active means well fitted curve in the direction sought with a large enough effect; inconclusive means small, poorly fitted or top-dose-only effect, or another doubt; inactive means no such curve, though single readings can be large; an effect the other way counts as inactive or inconclusive.

SMILES	IMPase cell inh	HPGD inh	PNC assembly inh	IMPase Li inh	ALDH1A1 inh	ALOX12 inhib
O=[N+]([O-])c1ccc(N2CCN(C(=S)Nc3ccc(F)cc3)CC2)cc1	-	-	-	0	?	-
c1ccc(-c2n[nH]c3c2CCC3)cc1	0	0	0	0	0	0
COC1=C[C@@H](C)C2CC3OC(=O)C[C@H]4C(C)=C(OC)C(=O)C([C@@]2(C)C1=O)[C@@]34C (some centres not stated)	-	0	-	0	0	-
CCOc1ccc(NC(=O)CS(=O)CC(=O)NC2CCCc3ccccc32)cc1 (configuration not stated)	0	0	0	0	6.3µM	0
COCC(=O)N1CCC[C@@]2(CCN(C(=O)Nc3cccc(C#N)c3)C2)C1	-	0	-	0	0	0
CC1(C)OC2C(CO)OC(n3cnc4c(=O)[nH]c(N)nc43)C2O1 (configuration not stated)	-	0	-	0	0	0
COc1ccc(C2NC(=O)c3sc(=S)n(-c4ccccc4)c3N2)cc1 (configuration not stated)	0	0	?	0	0	0
CCO/C=C/C(O)(CNC(=O)c1ccc(C(C)(C)C)cc1)C(F)(F)F (configuration not stated)	-	25.1µM	0	0	0	0
Clc1ccccc1OCc1nn2c(-c3ccncc3)nnc2s1	0	4µM	0	0	?	0
O=C(CSc1nc2ccccc2c(=O)n1-c1ccc(Cl)cc1)N/N=C/C=C/c1ccccc1[N+](=O)[O-]	-	0	0	0	?	0
O=C(NCc1cccs1)C1CCCN(S(=O)(=O)c2cccc3cccnc23)C1 (configuration not stated)	0	0	0	0	0	0
CC(C)CC1OCCC=CC1C (configuration not stated)	-	-	-	-	0[13.5 µM]	-
CCOC(=O)c1c(C)nc2ccccc2c1C	0	0	?	0	0	0
COc1ccccc1NC(C#N)c1ccccc1OCc1ccccc1 (configuration not stated)	-	0	0	0	18µM	0
Cc1cc(C)cc(Oc2nc3c(c(=O)n(C)c(=O)n3C)n2Cc2ccc(F)cc2)c1	0	-	-	-	-	-
Cc1ccc(-c2ccc(SCC(=O)c3ccccc3)nn2)cc1	0	?	0	0	?	0
C[n+]1cccc(CNC(=O)/C=N/O)c1	0	0	0	?	0	0
CN1CCN(c2ncc3nc(-c4ccc(Cl)cc4)c(=O)n(C4CC4)c3n2)CC1	-	?	-	0	?	0
Cc1ccc(N(Cc2ccc(C(=O)NN=C3CCN(C)CC3)cc2)S(C)(=O)=O)cc1C	-	0	0	0	?	0
CC(C)[C@H](NC(=O)c1ccccc1)C(=O)OCC(=O)c1ccc2c(c1)NC(=O)CO2	0	0	0	0	1.1µM	0
CC(C)=C1C(=O)NN(c2ccc(F)c(Cl)c2)C1=O	0	8.9µM	0	0	0	?
CCC1=Nc2cc(C(=O)NCc3ccco3)ccc2Sc2ccc(Cl)cc21	-	0	-100.0	0	?	0
Cc1sc2nc3c(SC(C)C(=O)O)cc(C(=O)c4ccccc4O)cn3c(=O)c2c1C (configuration not stated)	-	0	0	0	8.91µM	0
Cc1ccccc1N=Nc1c(C)[nH]n(C(N)=S)c1=O	-	0	-113.3	0	20µM	0
CC(=O)Nc1cccc(C(=O)N/N=C/c2ccccc2F)c1	-	35.5µM	0	0	0	0
SMILES	IMPase cell inh	HPGD inh	PNC assembly inh	IMPase Li inh	ALDH1A1 inh	ALOX12 inhib
CCOC(=O)c1sc(NC(=O)c2ccc(C)o2)nc1C	0	20µM	0	0	0	0
CSC1=NCCN1C(=O)c1ccc2c(c1)OCO2	0	-	0	-	11µM	0
COc1ccc(C2C(C(=O)NCc3ccco3)CCC(=O)N2c2ccc(OC)cc2)cc1 (configuration not stated)	0	0	0	0	11.2µM	0
COc1ccc(/C=C/C(=O)c2ccc(NC3=NCCCS3)cc2)cc1OC	-	-	-	0	0	-
CS(=O)(=O)c1ccc(S(=O)CC(=O)OCc2ccccc2)c([N+](=O)[O-])c1 (configuration not stated)	-	-	-	0	13µM	-
O=C(COC(=O)/C=C/c1cccs1)NC(c1ccccc1)c1ccccc1	0	0	-119	0	0	0
Cc1onc(-c2c(Cl)cccc2Cl)c1C(=O)c1c[nH]c(C(=O)NCCCN2CCOCC2)c1	0	0	0	0	?	0
CCn1c2ccccc2c2cc(/C=N/n3c(-c4cc(C)[nH]n4)n[nH]c3=S)ccc21	-	-	-	-	12.6µM	-
CCOC(=O)C1(CCc2ccccc2)CCN(C(=O)c2ccoc2)CC1	-	-	-	0	25.1µM	-
CC(C)Sc1nc(N2CCCC2)c2c(c1C#N)CC(C)(C)OC2	0	0	0	0	0	0
C=CCNC(=O)/C(C#N)=C/c1c(N(Cc2ccccc2)Cc2ccccc2)nc2ccccn2c1=O	0	0	0	0	7.1µM	0
CCC(=O)Oc1ccc2c(c1)CCC1C2CC[C@]2(C)C(OC(=O)CC)CCC12 (some centres not stated)	-	0	-	0	0	0[0.00818 µM]
CC#CCN1c2ccccc2[C@]23C[C@@H](C(=O)OC)N(S(=O)(=O)c4ccc5c(c4)OCCN5C)C2=NC(C(=O)OC)=C(C(=O)OC)[C@H]13	-	0	-	0	0[13.5 µM]	0[11.4 µM]
Cc1ccc(S(=O)(=O)N(C)C)cc1NC(=O)c1ccncc1	-	-	-	0	?	-
COc1ccc(Br)cc1[C@@H]1Nc2ccc(C(=O)O)cc2[C@@H]2C=CC[C@@H]21	0	-	-	-	-	-
Cc1cc(S(=O)(=O)Nc2cccc(Cl)c2)c(C)s1	-	-	-	0	0	-
COc1ccc(N=CC2=C(O)CC(c3ccccc3)CC2=O)c(OC)c1 (configuration not stated)	-	0	0	0	14µM	0
COc1c2c(cc3c1C(CC(O)C(C)C)N(C)CC3)OCO2 (configuration not stated)	-	0	-	0	0	-
CCOC(=O)c1ccc(NC(=O)CCOc2ccccc2)cc1	0	0	0	0	0	0
O=c1[nH]c(-[n+]2ccccc2)c(/C=N/NC([S-])=Nc2ccccc2)s1	-	-	-	-	20µM	-
O=S(=O)(NC1CCCCC1Oc1ccccc1)c1ccccc1 (configuration not stated)	0	0	0	0	15.8µM	0
O=C(O)CC(SCC(=O)Nc1ccccc1)C(=O)O (configuration not stated)	-	-	-	0	?	-
CCCCCCOc1ccc(N2C(=O)CC(N3CCN(CCN=CC4C(=O)CC(C)(C)CC4=O)CC3)C2=O)cc1 (configuration not stated)	-	-	-	0	?	-
CCc1ccc(NC(=O)CCNS(=O)(=O)c2cccc3nonc23)cc1	0	0	0	0	22µM	0
CC1CCN(c2oc(-c3cccs3)nc2S(=O)(=O)c2ccc(Cl)cc2)CC1	0	-	-	-	-	-

Screening data: PubChem BioAssay, National Center for Advancing Translational Sciences (NCATS)
